Only some compounds are listed: those with a hit (about 21% of all), similar ones and a draw of the others.
NS1 inh = blocks influenza NS1 protein function; 270,000 tested, 0.4% active; Potency, µM (series often up to 46.1 µM); AID 2326; calls by dose curve; also: actives are rising curves; nearly all actives have a fitted effect of over 50% in size
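Recovery from NS1-induced slow growth read by OD600 in budding yeast switched to galactose assay medium (pH 6.0, -URA) at 1:100 dilution. Compound 23 nl per well; the matching strain lacking NS1 serves as control.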
CHX counter = counter-screen hit for Shiga toxin inhibitors, cycloheximide; cell reporter, cycloheximide protein synthesis inhibition counterscreen; max response, %; 300,000 tested, 12% active; AID 2314; in the data active = max response mostly above about 13%, no sharp cut-off; inactive = mostly below about 14%; also: read at 38.3 µM for the half of the compounds with a filed dose
Pf growth 48h = P. falciparum growth inhibition at 48 hours (one generation) | 310,000 tested, 5.9% active | Potency, µM (doses to about 28.7 µM), most hits filed as inhibitors | P. falciparum luciferase growth in erythrocytes, 48 h | AID 504832
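Growth was read as firefly luciferase luminescence after a 48 h, 37 C, 5% CO2 exposure of compounds to reporter-bearing P. falciparum cultures (0.1% parasitemia, 2% hematocrit final) in Albumax-supplemented RPMI 1640.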
Pf growth 96h = inhibits malaria parasite growth, 96 h | P. falciparum luciferase reporter growth, 96 h | Potency, µM (highest dose often 28.7 µM), actives largely listed as inhibitors | 320,000 tested, 6.9% active | AID 504834
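P. falciparum expressing integrated firefly luciferase grown in erythrocytes (2% hematocrit, 0.05% parasitemia final) with compounds for 96 hours at 37 C, 5% CO2. Growth inhibition read as loss of luminescence after adding luciferase detection reagent.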
Shiga inhibitor = inhibitors of Shiga toxin in Vero cells; AID 2315; Vero cells, Shiga toxin protein synthesis inhibition reporter; 290,000 tested, 9.2% active; inhibition, % at 38.7 µM; in the data active = inhibition mostly above about 28%, no sharp cut-off; inactive = mostly below about 43%
SARS PLP yeast = inhibitors of SARS-CoV papain-like protease in yeast; AID 485353; S. cerevisiae expressing SARS-CoV PLpro, growth rescue; Potency, µM (titrated, usually from 32.9 µM), actives largely listed as activators; 330,000 tested, 0.19% active; calls by dose curve; also: nearly all actives have a fitted effect of over 55% in size
Large screens that a line does not name were inactive. Unless noted, calls follow the shape of the dose curve; as a rule, active = well fitted inhibition curve with a large enough effect; inconclusive = small, poorly fitted or top-dose-only effect, or another doubt; inactive = no such curve, though single readings can be large or run the other way.

O=C(NCC(c1ccco1)N1CCc2ccccc21)c1ccccc1 (stereo not given)	Pf growth 48h inconclusive, Pf growth 96h inconclusive (no result: NS1 inh, CHX counter, Shiga inhibitor)
CC(C)COC(=O)c1ccc2c(c1O)C(=O)c1ccccc1C2=O	CHX counter 34.3, Shiga inhibitor 66.5 (no result: Pf growth 96h)
COC(=O)c1ccccc1NC(=O)Nc1cc(C(C)(C)C)on1	CHX counter 40.1
CC(c1cccs1)N(Cc1ccco1)C(=S)Nc1ccccc1Cl (stereo not given)	Pf growth 96h inconclusive (no result: NS1 inh)
O=C(/C=C/c1ccccc1)N1CCC(c2ccccc2)C1 (stereo not given)	CHX counter 59, Shiga inhibitor 74
COc1ccc(CCNC(=O)C2CCN(S(=O)(=O)c3cnc[nH]3)CC2)cc1OC	Pf growth 96h inconclusive
Cc1ccc(C)c(Cn2c(O)c(N=NC(=S)Nc3ccccc3F)c3ccccc32)c1	Pf growth 48h inconclusive (no result: NS1 inh)
COc1ccc(N=C2C(=Nc3ccc(OC)cc3)N(c3ccc(OC)cc3)C(=S)N2c2ccccc2)cc1	CHX counter 60, Shiga inhibitor 70 (no result: Pf growth 96h)
CCOC(=O)C1C(=O)C(C(C)=O)C(=O)CC1CC(C)SCC (stereo not given)	none (no result: Pf growth 96h)
O=C(NCc1ccccc1Br)c1ccc2c(c1)OCCO2	none (no result: Shiga inhibitor)
OCCC1CN(Cc2cccc3nccnc23)CCN1C1CCCC1 (stereo not given)	Pf growth 96h 13.1µM
CCOC(=O)c1c(NC(=O)COC)sc2c1CCCC2	none (no result: Pf growth 96h)
O=C(N/N=C/c1cccc(NC(=O)c2ccc(Cl)cc2)c1)c1cccc(O)c1	CHX counter 26, Shiga inhibitor 77
O=C(Oc1ccc(/C=N/NC(=O)c2ccccn2)cc1)c1cccc(Br)c1	CHX counter 28, Shiga inhibitor 59
S=C=Nc1ccc(N=C=S)cc1	none (no result: NS1 inh, CHX counter, Shiga inhibitor, SARS PLP yeast)
Cc1cc(Oc2ccccc2F)nc(NCc2ccccc2)n1	none
COc1ccc(C)cc1NC(=O)Nc1ccccc1	none (no result: Pf growth 48h)
COCCn1c(C)cc(C2=NNC(=Nc3ccccc3F)SC2)c1C	CHX counter 95, Pf growth 96h 3.7µM, Shiga inhibitor 104 (no result: Pf growth 48h)
Cc1ccc(OCCOc2cccc(Br)c2)c([N+](=O)[O-])n1	CHX counter 40.0, Shiga inhibitor 96.0
Cc1ccc(NC(=O)c2cccc(S(C)(=O)=O)c2)cc1	CHX counter 33, Shiga inhibitor 97 (no result: NS1 inh)
CCCCNC(=O)NNC(=O)c1ccoc1C	CHX counter 53, Pf growth 48h inconclusive, Pf growth 96h inconclusive, Shiga inhibitor 62
COc1cccc(NC(=O)CN(Cc2ccccc2)S(C)(=O)=O)c1	none
CCCC(c1nnnn1CS(=O)(=O)c1ccc(C)cc1)N1CCN(c2ccc(F)cc2)CC1 (stereo not given)	Pf growth 48h 17µM, Pf growth 96h inconclusive
O=C(CSC1CC(=O)N(CCc2ccccc2)C1=O)Nc1ccc(Br)cc1 (stereo not given)	none
Cc1ccc(-c2ccc(SCC(=O)Nc3ccc4c(c3)OCCO4)nn2)cc1	CHX counter 28, Shiga inhibitor 22
CCCCCc1nnc(NC(=O)Cc2cccs2)s1	none (no result: Pf growth 96h)
COc1ccc(/C=N/NC(=O)c2cc(O)c(O)c(O)c2)cc1Cn1cc([N+](=O)[O-])cn1	Pf growth 48h inconclusive, SARS PLP yeast 10µM (no result: NS1 inh)
Cc1ccc(S(=O)(=O)Nc2cc(C(=O)NCCN(C)C)ccc2N2CCCC2)cc1	Pf growth 96h 8.3µM
Cc1cc(=O)[nH]c(Nc2ccc(N(C)C)cc2)n1	none
O=C(CCN1C(=O)c2ccccc2C1=O)Nn1cnnc1	Pf growth 96h 2.94µM
c1ccc(Nc2nc3ccccc3n3cnnc23)cc1	none
CC[C@]12CCCN3CCc4c(n(c5ccccc45)[C@](O)(C(=O)OC)C1)[C@@H]32	Pf growth 48h inconclusive (no result: NS1 inh, CHX counter, Shiga inhibitor)
O=C(NC1CCCC1)C(c1cccnc1)N(Cc1ccccc1)C(=O)c1csnn1 (stereo not given)	none
CCCN(Cc1ccccc1)C(=S)Nc1ccc(OCC)cc1	CHX counter 19 (no result: NS1 inh)
COc1cc(-c2nc(-c3ccc(NC(=O)c4ccc(Br)o4)cc3)no2)cc(OC)c1OC	CHX counter 36.3, Pf growth 96h inconclusive (no result: Pf growth 48h)
Cc1ccccc1NC(=S)NCc1ccc2[nH]c3c(c2c1)CCCC3	NS1 inh inconclusive, Pf growth 96h inconclusive
O=C(CN(Cc1ccc(F)cc1)C(=O)CCC(=O)Nc1nccs1)NCc1ccc(F)cc1	none
COc1ccc(NC(=S)Nc2cc(C)[nH]n2)cc1Cl	CHX counter 45, Shiga inhibitor 90
COc1ccc(N2CSC3=C(C#N)C(c4cc(OC)c(OC)cc4OC)CC(=O)N3C2)c(OC)c1 (stereo not given)	none (no result: Pf growth 48h)
CCN(CC)CCN(C(=O)c1ccc2ncsc2c1)c1nc2cc3c(cc2s1)OCO3	CHX counter 75, Shiga inhibitor 125
Cc1ccnc(NC(=O)CSc2nnc3c(n2)[nH]c2ccccc23)c1	CHX counter 33, Shiga inhibitor 47
Cc1ccc(C)c(C(=O)COc2ccc(C)nc2[N+](=O)[O-])c1	Pf growth 96h inconclusive (no result: Pf growth 48h)
O=C1c2ccc([N+](=O)[O-])cc2S(=O)(=O)N1Cc1ccccc1	none
C=CCn1c(SCC(=O)NCCCC)nc2scc(-c3ccco3)c2c1=O	Pf growth 48h 13.1µM, Pf growth 96h inconclusive
C/C(=N\Nc1cccc2cccnc12)c1ccc(N)cc1	CHX counter 36.3, Shiga inhibitor 119.4
COc1ccc(CCN2C(=O)c3cccc4c(C(=O)N5CCCCC5)ccc(c34)C2=O)cc1OC	Pf growth 48h inconclusive, Pf growth 96h 8.3µM
CN1CCN(c2ccccc2NC(=O)c2cc3c(s2)-c2ccccc2OC3)CC1	Pf growth 48h 10µM, Pf growth 96h inconclusive
COc1ccc(-c2cc(C(F)F)n3ncc(C(=O)Nc4cccc(S(=O)(=O)N5CCOCC5)c4)c3n2)cc1	Pf growth 48h inconclusive, Pf growth 96h inconclusive
COc1ccc(NC(=O)COc2coc(CN3CCc4ccccc43)cc2=O)cc1	none (no result: NS1 inh, CHX counter, Shiga inhibitor)
Cc1cc(N2CCC(C)CC2)nc(-c2ccccc2O)n1	none
Cc1cccc(NC(=O)c2ccc(C(=O)c3ccccc3)cc2)n1	none (no result: NS1 inh, CHX counter, Shiga inhibitor, SARS PLP yeast)
COc1cccc(-c2cc(C(=O)NCC3CCCO3)c3ccccc3n2)c1 (stereo not given)	none
Cc1ccc(NC(=O)CSc2ncccn2)cc1S(=O)(=O)N1CCCCC1	Pf growth 96h inconclusive (no result: NS1 inh, CHX counter, Shiga inhibitor)
CCOc1ccc(Br)cc1S(=O)(=O)NC1CCCC1	Pf growth 48h inconclusive, Pf growth 96h 8.3µM (no result: NS1 inh, CHX counter, Shiga inhibitor)
CN1C(=O)N(C)C(NC(=O)Nc2ccccc2)C1NC(=O)Nc1ccccc1 (stereo not given)	Pf growth 96h 2.33µM
Cc1ccc(C(=O)CSc2cc(C)nc(SCC(=O)c3ccccc3)n2)cc1	none (no result: Pf growth 96h)
CO[C@H]1C[C@@H]2CC[C@@H](C)[C@@](O)(O2)C(=O)C(=O)N2CCCC[C@H]2C(=O)O[C@H]([C@H](C)C[C@@H]2CC[C@@H](OC(=O)C(C)(CO)CO)[C@H](OC)C2)CC(=O)[C@H](C)/C=C(\C)[C@@H](O)[C@@H](OC)C(=O)[C@H](C)C[C@H](C)/C=C/C=C/C=C/1C	none (no result: NS1 inh, CHX counter, Shiga inhibitor, SARS PLP yeast)
